Laboratory results taken from PubChem BioAssay (Tox21).
Inconclusive results are not listed. Active and inactive are the calls of the source. Unless noted, calls come from the whole dose curve; as a rule, active = well fitted curve in the direction sought with a large enough effect in the repeat runs; inconclusive = weak or mixed curves; inactive = no such curve, though single readings can be large; an effect the other way counts as inactive or inconclusive.

How the values were obtained:
[1] = qHTS assay to identify small molecule agonists of the peroxisome proliferator-activated receptor delta (PPARd) signaling pathway - cell viability counter screen (AID 743211); note: nearly all actives have a fitted effect of over 55% in size
Procedure, shortened: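 Counter screen for cytotoxicity run in parallel with the PPARd reporter screen. Beta-lactamase reporter HEK293H cells exposed to compounds 17 h; ATP-based CellTiter-Glo luminescence quantified viability.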

[2] = molecular target: Peroxisome proliferator-activated receptor delta (Homo sapiens) (UniProt Q03181); assay: qHTS assay to identify small molecule agonists of the peroxisome proliferator-activated receptor delta (PPARd) signaling pathway (AID 743212; calls by dose curve;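 note: HEK293H cells with PPARd UAS beta-lactamase reporter GeneBLAzer system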)
Sequence of Peroxisome proliferator-activated receptor delta (Homo sapiens) (Q03181 whole entry, looked up): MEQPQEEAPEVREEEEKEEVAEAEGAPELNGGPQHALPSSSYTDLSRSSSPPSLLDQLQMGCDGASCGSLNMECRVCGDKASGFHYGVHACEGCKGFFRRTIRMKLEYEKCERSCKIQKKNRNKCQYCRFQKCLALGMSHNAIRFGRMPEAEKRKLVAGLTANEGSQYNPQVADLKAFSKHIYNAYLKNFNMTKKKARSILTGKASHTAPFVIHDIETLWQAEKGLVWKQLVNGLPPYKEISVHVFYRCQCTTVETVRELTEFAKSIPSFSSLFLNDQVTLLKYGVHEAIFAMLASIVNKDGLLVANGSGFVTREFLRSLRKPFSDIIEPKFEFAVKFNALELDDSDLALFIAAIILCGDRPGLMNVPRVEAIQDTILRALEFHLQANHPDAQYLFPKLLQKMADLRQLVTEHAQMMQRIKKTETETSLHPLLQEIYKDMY
Procedure, shortened: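 Beta-lactamase reporter read by fluorescence (LiveBLAzer B/G FRET, 2 h, room temperature). Test agents, in DMSO, incubated at 37 C with PPARd-bla HEK293H cells.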

[3] = molecular target: Peroxisome proliferator-activated receptor delta (Homo sapiens) (UniProt Q03181); assay: qHTS assay to identify small molecule antagonists of the peroxisome proliferator-activated receptor delta (PPARd) signaling pathway (AID 743215; active = well fitted inhibition curve with a large enough effect in the signal ratio in the repeat runs, not every such curve was filed as active; the % refers to the signal ratio;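 note: cells stimulated with agonist L165041 at 300 nM final during compound exposure; series mostly up to about 62 µM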)
Procedure, shortened: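 Agonist L165041 (300 nM final) added with compound to PPARd-bla HEK293H UAS-bla reporter cells; 17 h incubation at 37 C. Read-out: LiveBLAzer FRET substrate, 2 h at room temperature, fluorescence intensity.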

[4] = qHTS assay to identify small molecule agonists of the farnesoid-X-receptor (FXR) signaling pathway - cell viability counter screen (AID 743218); note: nearly all actives have a fitted effect of over 45% in size
Procedure, shortened: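 Viability counter screen in the same wells: CellTiter-Glo luminescence, 30 min room-temperature incubation, measured after the beta-lactamase read. Cells were GeneBLAzer FXR-UAS-bla HEK 293T, compound-treated 16 h at 37C.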

[5] = molecular target: Bile acid receptor (Homo sapiens) (UniProt Q96RI1); assay: qHTS assay to identify small molecule agonists of the farnesoid-X-receptor (FXR) signaling pathway (AID 743220; active = well fitted activation curve with a large enough effect in the signal ratio in the repeat runs, not every such curve was filed as active; the % refers to the signal ratio)
Sequence of Bile acid receptor (Homo sapiens) (Q96RI1 whole entry, looked up): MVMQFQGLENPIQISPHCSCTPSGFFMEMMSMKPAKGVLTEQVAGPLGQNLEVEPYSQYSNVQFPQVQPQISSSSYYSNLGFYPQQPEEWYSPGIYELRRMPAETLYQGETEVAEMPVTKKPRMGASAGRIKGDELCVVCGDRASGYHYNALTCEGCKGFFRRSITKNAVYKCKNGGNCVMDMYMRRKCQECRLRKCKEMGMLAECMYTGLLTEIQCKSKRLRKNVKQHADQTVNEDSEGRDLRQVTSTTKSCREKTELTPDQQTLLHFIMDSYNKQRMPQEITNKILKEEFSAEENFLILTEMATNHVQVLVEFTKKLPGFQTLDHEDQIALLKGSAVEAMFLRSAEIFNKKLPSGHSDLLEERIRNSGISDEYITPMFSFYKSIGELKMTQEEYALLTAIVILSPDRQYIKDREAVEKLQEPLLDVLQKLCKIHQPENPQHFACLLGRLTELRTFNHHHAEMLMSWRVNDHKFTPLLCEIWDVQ
Procedure, shortened: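 FXR-UAS-bla HEK 293T cells carrying a UAS-driven beta-lactamase reporter were plated for 5 h at 37C/5% CO2, then exposed to DMSO-dissolved Tox21 10K compounds for 16 h at 37C. A LiveBLAzer B/G FRET substrate was loaded for 2 h at room temperature before fluorescence reading.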

[6] = qHTS assay to identify small molecule antagonists of the farnesoid-X-receptor (FXR) signaling pathway - cell viability counter screen (AID 743221; active = well fitted cell-killing curve with a large enough effect in the repeat runs, not every such curve was filed as active; note: nearly all actives have a fitted effect of over 50% in size)
Procedure, shortened: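 Multiplexed counter screen: viability of FXR-bla HEK 293T cells under agonist stimulation by chenodeoxycholic acid (50 uM, final) and test compound for 16 h at 37 C, measured by CellTiter-Glo luminescence in the reporter wells.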

[7] = molecular target: Vitamin D3 receptor (Homo sapiens) (UniProt P11473); assay: qHTS assay to identify small molecule agonists of the vitamin D receptor (VDR) signaling pathway (AID 743222; calls by dose curve)
Sequence of Vitamin D3 receptor (Homo sapiens) (P11473 whole entry, looked up): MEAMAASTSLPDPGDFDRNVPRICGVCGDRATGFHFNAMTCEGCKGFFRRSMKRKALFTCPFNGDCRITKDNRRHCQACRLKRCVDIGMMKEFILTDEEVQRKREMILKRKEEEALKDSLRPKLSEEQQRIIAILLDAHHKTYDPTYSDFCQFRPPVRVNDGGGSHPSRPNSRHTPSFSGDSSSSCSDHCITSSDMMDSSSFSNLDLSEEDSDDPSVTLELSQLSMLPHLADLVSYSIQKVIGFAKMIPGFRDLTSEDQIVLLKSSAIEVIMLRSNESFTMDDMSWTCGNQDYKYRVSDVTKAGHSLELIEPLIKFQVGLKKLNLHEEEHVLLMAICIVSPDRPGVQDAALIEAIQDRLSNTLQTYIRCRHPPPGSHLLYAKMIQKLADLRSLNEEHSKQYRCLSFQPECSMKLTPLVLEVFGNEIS
Procedure, shortened: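 Agonist mode, beta-lactamase reporter: fluorescence from LiveBLAzer B/G FRET substrate (2 h, room temperature) read after 16 h compound treatment at 37 C of VDR-bla cells, which were pre-incubated 4 h after seeding.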

[8] = qHTS assay to identify small molecule agonists of the vitamin D receptor (VDR) signaling pathway - cell viability counter screen (AID 743224); note: series mostly up to about 63 µM; nearly all actives have a fitted effect of over 50% in size
Procedure, shortened: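 Counter screen run in the same wells as the VDR-bla reporter assay: CellTiter-Glo luminescence, 30 min at room temperature, after 16 h compound treatment at 37C of cells pre-plated for 4 h.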

[9] = qHTS assay to identify small molecule agonists of the NFkB signaling pathway (AID 1159509; active = well fitted curve in the direction sought with a large enough effect in the signal ratio in the repeat runs, not every such curve was filed as active; the % refers to the signal ratio; note: series mostly up to about 61 µM)
Procedure, shortened: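 Beta-lactamase reporter assay run in quantitative high-throughput format on an NF-kB-responsive ME-180 line, with 5 hr compound treatment and a FRET-based blue/green fluorescence readout.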

[10] = qHTS assay to identify small molecule agonists of the NFkB signaling pathway - cell viability counter screen (AID 1159515; calls by dose curve; note: series mostly up to about 61 µM; nearly all actives have a fitted effect of over 55% in size)
Procedure, shortened: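 Read by CellTiter-Glo luminescence (30 min, room temperature) in the wells also used for the beta-lactamase FRET read. ME-180 NFkB-bla cells at 2,000 per well were plated overnight, then exposed to compound for 5 hr at 37 C.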

[11] = qHTS assay to identify small molecule agonists of the endoplasmic reticulum stress response signaling pathway (AID 1159516; active = well fitted activation curve with a large enough effect in the signal ratio in the repeat runs, not every such curve was filed as active; the % refers to the signal ratio)
Procedure, shortened: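 Ratiometric FRET readout (405 nm excitation; 460 and 530 nm emission) of a beta-lactamase gene driven by the ER stress response element, after 2 hr substrate loading. HeLa ESRE-bla cells were seeded overnight and treated with compounds for only 5 hr at 37 C.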

[12] = qHTS assay to identify small molecule agonists of the endoplasmic reticulum stress response signaling pathway - cell viability counter screen (AID 1159517; calls by dose curve; note: series mostly up to about 61 µM; nearly all actives have a fitted effect of over 50% in size)
Procedure, shortened: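 Cytotoxicity of test compounds toward ESRE-bla HeLa cells was assessed after 5 hr exposure. The luminescent CellTiter-Glo signal was measured 30 min after reagent addition.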

[13] = qHTS assay to identify small molecule antagonists of the retinoid-related orphan receptor gamma (ROR-gamma) signaling pathway - cell viability counter screen (AID 1159520); note: nearly all actives have a fitted effect of over 50% in size
Procedure, shortened: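 Tet-on ROR gamma CHO cells (1,000/well) were plated 4 hr, given compounds in DMSO for 2 hr at 37 C, then induced with 1 uM final doxycycline for 16 hr. Viability was read as ATP by CellTiter-Glo luminescence after 30 min.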

[14] = molecular target: Nuclear receptor ROR-gamma (Homo sapiens) (UniProt P51449); assay: qHTS assay to identify small molecule antagonists of the retinoid-related orphan receptor gamma (ROR-gamma) signaling pathway (AID 1159521)
Procedure, shortened: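 Cells were plated, rested 4 h at 37 C, exposed to compounds for 2 h, then given 1 uM final doxycycline hyclate to induce RORγ expression. After 16 h, ONE-Glo luminescence from the ROR response element reporter was measured.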

[15] = qHTS assay to identify small molecule agonists of the AP-1 signaling pathway - cell viability counter screen (AID 1159525; calls by dose curve; note: nearly all actives have a fitted effect of over 55% in size)
Procedure, shortened: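 Each titration point was normalised to DMSO and tetra n-octyl ammonium bromide controls. The read was Cell Titer Glo luminescence after 30 min at RT, following 5 h compound exposure of ME-180 AP-1-bla cells at 37 °C.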

[16] = qHTS assay to identify small molecule antagonists of the vitamin D receptor (VDR) signaling pathway - cell viability counter screen (AID 743225); note: nearly all actives have a fitted effect of over 50% in size
Procedure, shortened: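 HEK293T VDR-bla; cpd + 1a,25-(OH)2D3 3 nM final, 16 h 37C/5% CO2; B/G FRET substrate 2 h RT; then CellTiter-Glo 30 min RT, luminescence.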

[17] = molecular target: Vitamin D3 receptor (Homo sapiens) (UniProt P11473); assay: qHTS assay to identify small molecule antagonists of the vitamin D receptor (VDR) signaling pathway (AID 743223; active = well fitted inhibition curve with a large enough effect in the signal ratio in the repeat runs, not every such curve was filed as active; the % refers to the signal ratio)
Procedure, shortened: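 Cells carrying a VDR-driven beta-lactamase reporter (VDR-bla) were co-treated with compound and 3 nM final 1alpha,25-dihydroxyvitamin D3 for 16 h at 37C; reporter activity was measured as FRET substrate fluorescence after 2 h at room temperature.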

[18] = qHTS assay to identify small molecule antagonists of the peroxisome proliferator-activated receptor delta (PPARd) signaling pathway - cell viability counter screen (AID 743213); note: nearly all actives have a fitted effect of over 50% in size
Procedure, shortened: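 Viability counter-screen, qHTS format: PPARd-bla HEK293H, L165041 300 nM final, 17 h compound exposure at 37 C, CellTiter-Glo luminescence after 30 min RT.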

[19] = molecular target: Bile acid receptor (Homo sapiens) (UniProt Q96RI1); assay: qHTS assay to identify small molecule antagonists of the farnesoid-X-receptor (FXR) signaling pathway (AID 743217; active = well fitted inhibition curve with a large enough effect in the signal ratio in the repeat runs, not every such curve was filed as active; the % refers to the signal ratio)
Procedure, shortened: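 Antagonist mode: chenodeoxycholic acid at 50 uM final stimulates a UAS-driven beta-lactamase reporter in HEK 293T FXR-bla cells during 16 h, 37C compound exposure. Read-out is FRET substrate fluorescence after 2 h at room temperature.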

Measured: Potency

CCc1cc2cc(OC)c(OC)cc2c(Cc2ccccc2)n1
not listed: [16] | [17] | [18] | [19]
inactive: all other assays above

O=C(O)C(=O)Cc1c[nH]c2ccccc12
not listed: [5] | [6] | [17] | [18] | [19]
inactive: all other assays above

C[C@]12C(=O)OC(=O)[C@H]1[C@H]1C=C[C@@H]2C1
not listed: [3] | [5] | [18] | [19]
inactive: all other assays above

O=c1[nH]cnc2c1ncn2[C@@H]1O[C@H](CO)[C@@H](O)[C@H]1O
not listed: [6] | [19]
inactive: all other assays above

O=C1CCCCCCCCCCC(=O)OCCO1
not listed: [2] | [3] | [5] | [19]
inactive: all other assays above

CC(C)C[C@H](NC(=O)OCC1c2ccccc2-c2ccccc21)C(=O)O
not listed: [3] | [6] | [7] | [17] | [18] | [19]
inactive: all other assays above

C=CCCC=C
not listed: [6] | [7] | [8] | [17] | [18]
inactive: all other assays above

CCN(CCCc1ccccc1)CCCc1ccccc1
not listed: [6] | [18]
inactive: all other assays above

CN1CCN(C2=Nc3ccccc3Oc3ccc(Cl)cc32)CC1
not listed: [2] | [4] | [5] | [6] | [7] | [18] | [19]
inactive: all other assays above
